Sa ugtP lethal – kills S. aureus RN4220 lacking UgtP; S. aureus RN4220 ugtP deletion, OD600 growth, 16 h; growth inhibition, % (test concentration not listed); actives 0.54% (n = 330,000); AID 1259309; in the data active = growth inhibition above about 68%;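 also: plate controls were untreated wells for no effect and antibiotic for full effect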
BH1578 lux ind – inducers of Vibrio cholerae quorum light production without autoinducers; V. cholerae BH1578 lux reporter, luminescence, 6 h; activation, % at 18.7 µM; actives 0.16% (n = 350,000); AID 588436; in the data active = activation mostly above about 9.7%, no sharp cut-off
PfHsp40 rescue – compounds rescuing yeast from Plasmodium falciparum HSP40 toxicity; S. cerevisiae expressing PfHsp40, growth rescue, ATP luminescence; growth rescue, % at 12.5 µM; actives 0.68% (n = 340,000); in the data active = growth rescue above about 28%, passing the limit was not always enough;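 also: yeast W303a lacking pdr1 and pdr3 grown in galactose medium; growth measured after three days at 30 °C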
Mtb betalactam – beta-lactam sensitization of Mtb H37Rv | M. tuberculosis H37Rv growth with meropenem, percent inhibition | actives 0.27% (n = 330,000) | inhibition, % at 25 µM; call rule not given here;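 also: growth measured after seven days incubation then overnight dye step; 0% = bacteria only wells and 100% = bacteria with antibiotic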
RN4220 kill – S. aureus RN4220 growth inhibition; actives 0.33% (n = 330,000); inhibition, % (concentration not given with the values); OD600, 16 h; AID 1259311; in the data active = inhibition above about 85%;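 also: plate controls were untreated cells for no effect and reference antibiotic for full effect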
Numbers without * were called inactive; i = inactive; / = not tested or not shown; + = active, no number; ! = not active in a repeat. Hits are enriched below; roughly 1.2% of the tested compounds scored in any of these assays.

SMILES | Sa ugtP lethal | BH1578 lux ind | PfHsp40 rescue | Mtb betalactam | RN4220 kill
O=C(CCNC(=O)c1ccc([N+](=O)[O-])cc1)Nc1ccccc1N1CCCC1 | 3 | -2 | 0 | -2 | 2
CC(C(=O)Nc1ccc2ccccc2c1)C1C[C@]1(C)C(NC(=O)OCc1ccccc1)c1ccccc1 (stereo partly specified) | 1 | / | / | / | -3
N#Cc1c(N=CN2CCOCC2)sc2c1CCCCC2 | -2 | / | / | / | 3
Cc1ccc(CO/N=C/C2=C(Cl)c3ccccc3CC2)cc1 | / | -1 | 0 | 36 | /
CCOc1ccc(-n2c(C)cc(C=C3C(=N)N4C(=NC3=O)SN=C4S(C)(=O)=O)c2C)cc1 | 18 | / | / | / | 13
Brc1cc2c(cc1C1OCCO1)OCO2 | -2 | -8 | 1 | / | 4
CC(=O)N1c2ccc(S(=O)(=O)NCCC(=O)NCCc3ccc(C)cc3)cc2CC1C (stereo unspecified) | 7 | i | 0 | -8 | 5
COc1cccc2c1C(=O)c1c(O)c3c(c(O)c1C2=O)CC(O)(C(C)=O)CC3OC1CC(N(C)C)C(O)C(C)O1 (stereo unspecified) | / | 17 | 401* | / | /
CCCCN(CCCC)S(=O)(=O)c1ccc(C(=O)Nc2nnc(CSC)o2)cc1 | 99* | i | 7 | 69 | 112*
C=C(C)CSc1nc2sc3c(c2c(=O)n1C1CCCCC1)CCN(C)C3 | + | i | 1 | 92 | 100
COc1ccc2c(c1)OC[C@H]1[C@H]2N2C(=O)c3cc(Br)ccc3NC(=O)[C@@]2(C)[C@H]1c1ccccc1 | / | i | 333* | 99 | /
O=C(CCC1CCCCC1)NCCN1C2=NCC(Cc3ccccc3)N2CC1Cc1ccc(O)cc1 (stereo unspecified) | -1 | / | / | / | -7
CCOc1ccc(-n2c(SCc3ccc([N+](=O)[O-])cc3)nnc2-c2ccccc2)cc1 | 86* | i | 8 | 6 | 59
CCCCCC1CN(Cc2ccccc2)C(=O)C1CC(=O)NCc1ccc(OC)cc1 (stereo unspecified) | -16 | / | / | / | 3
CCCCCCN(C(=O)CCl)c1ccccc1 | 19 | i | -1 | 99 | 12
O=Nc1c(O)n(Cc2ccc(Cl)c(Cl)c2)c2ccccc12 | -2 | / | 259* | 9 | -10
Cc1ccc2nc(-c3cccc(NS(C)(=O)=O)c3)cc(-c3ccccc3)c2c1 | 94* | 0 | 1 | 96 | -4
Cc1noc(C)c1NC(=O)Nc1ccc2c(c1)C(=O)N(C(C)CO)CC(C)C(CN(C)C(=O)Nc1ccc3c(c1)OCO3)O2 (stereo unspecified) | -1 | / | / | / | 4
CCCCCCCNC(=O)C1(CC2CC(c3cccc(Br)c3)=NO2)CCN(C(=O)CCCCCBr)CC1 (stereo unspecified) | / | i | 45* | 100 | /
Nc1c(Cl)ncnc1N/N=C/c1ccc2ccccc2n1 | / | 0 | 503* | 37 | /
COc1cc(/C=C/c2nc3ccccc3c(=O)[nH]2)ccc1O | / | i | / | / | /
CC(=O)OCCN(C)c1cc(SC(C)C)c2nonc2c1[N+](=O)[O-] | 9 | 0 | 1 | -5 | 2
C[N+]1([O-])C2Cc3cc4c(cc3C1Cc1cc3c(cc12)OCO3)OCO4 (stereo unspecified) | 1 | / | / | / | 1
Cc1c(CCOC(=O)C2C3CC4CC(C3)CC2C4)sc[n+]1CC(=O)c1ccc(Br)cc1 (stereo unspecified) | -14 | -3 | 1 | 2 | 92*!
COc1ccccc1NS(=O)(=O)c1cccc(C(=O)NN=Cc2c(CO)cnc(C)c2O)c1 | 6 | / | / | / | 8
SMILES | Sa ugtP lethal | BH1578 lux ind | PfHsp40 rescue | Mtb betalactam | RN4220 kill
CCN1CC2C3C(=O)N(Cc4ccccc4)C(=O)C3[C@](C)(C1=O)N2C(=O)c1ccc(C(C)(C)C)cc1 (stereo partly specified) | 4 | / | / | / | 8
C(=Nc1ccccc1)c1ccc[nH]1 | -2 | i | 0 | / | 3
CC(C)CC(=O)Nc1ccccc1N1CCN(c2ccccc2)CC1 | 14 | 0 | 0 | -4 | -1
CCOc1cc(CNCCO)cc(Br)c1OCc1ccc(Cl)cc1Cl | 98* | 0 | -1 | 100 | 100*
O=C(O)C(Cc1ccccc1)N1C(=O)c2c(Cl)c(Cl)c(Cl)c(Cl)c2C1=O (stereo unspecified) | 86*! | -1 | 1 | -6 | 39
Nc1ccccc1C(=O)NN=C1C2CN3CCN(C2)CC1(Cc1ccccc1)C3 | 5 | / | / | / | 9
Cc1ccc(NC(=O)C2C(c3ccccc3)C=CC(c3ccccc3)C2C(=O)O)cc1 (stereo unspecified) | 29 | i | 172* | 7 | -2
CN(c1ccc(OCC(=O)Nc2cc(Cl)ccc2C(=O)O)cc1)S(=O)(=O)c1ccc(F)cc1 | 10 | 2 | 26* | -1 | 5
COc1ccccc1NS(=O)(=O)c1cc(NC(=O)Nc2ccccc2)ccc1N1CCCCC1 | -13 | 0 | 46* | -7 | -5
CCc1ccc(C2CC=C(C(=O)O)C(c3cccc(Cl)c3)N2S(=O)(=O)c2ccc(C)cc2)cc1 (stereo unspecified) | 61 | / | / | / | 23
Cn1c(C=O)c(C#Cc2ccccc2)c2ccccc21 | 100* | i | 0 | 26 | -3
CCOC(=O)c1oc2ccc(Br)cc2c1NC(=O)CN1CCN(C)CC1 | 91* | -1 | 0 | -9 | 1
Cc1c(C(=O)NN=Cc2ccncc2)nnn1-c1nonc1N | 5 | / | / | / | 2
Cc1ccc(CNC(=O)c2cc(=O)c3ccccc3o2)cc1 | 3 | -3 | -1 | 2 | 3
COC(=O)C1=C(C(=O)OC)C2OC1c1cc3ccccc3cc12 | / | -1 | 71* | / | /
CCOc1ccc(N2CC(C(=O)Nc3ccc(S(=O)(=O)Nc4ncccn4)cc3)CC2=O)cc1 (stereo unspecified) | 0 | 3 | 0 | 25 | 7
CCC1Oc2ccccc2N(CC(=O)NC2CCCCC2)C1=O (stereo unspecified) | 101* | -1 | 0 | -2 | 10
O=S1(=O)[C@H]2C[C@@H]3C=C[C@@]2(CN1Cc1cccc(F)c1)O3 | / | i | 66* | -15 | /
O=C(N/N=C/c1cn(-c2ccccc2)nc1-c1cccs1)c1ccccc1F | / | -1 | 201* | 86 | /
Brc1ccc(OCc2ccccc2)c(CNCc2ccncc2)c1 | -3 | -1 | 122* | 15 | 6
Cc1ccc(-c2[nH]nc(N)c2N=Nc2cccc(Cl)c2C)cc1 | 99* | -2 | 11 | / | 84
Cc1ccccc1Oc1ccc(-c2nc(N)nc(N)n2)cc1 | 15 | i | 119* | 0 | -3
CC(C(=O)Nc1ccc2ccccc2c1)C1C[C@@]1(C)C(N)c1ccccc1 (stereo partly specified) | -10 | / | / | / | -2
CC1CCN(c2ccc3c(c2)S(=O)(=O)c2ccccc2C3=O)CC1 | 4 | 2 | 199* | 3 | 4
CNCC(CC1CCCCC1)NCC(CC(C)C)NCCc1cccc(C(F)(F)F)c1 (stereo unspecified) | 86 | / | / | / | 89*
Cn1c(NN=C2CCCc3ccccc32)nc2c1c(=O)n(Cc1ccc(F)cc1)c(=O)n2C | -2 | / | / | / | 3
CCOC(=O)CN1C(=O)N[C@@H](c2cccc(F)c2)C(C(C)=O)=C1C | / | i | 1 | -6 | /
CC(=O)O[C@H]1CC[C@@]2(C)C(=CC[C@@H]3[C@@H]2CC[C@]2(C)C(=O)CC[C@@H]32)C1 | / | 3 | 4 | 1 | /
NC(=NCCCCCCN=C(N)N=C(N)Nc1ccc(Cl)cc1)N=C(N)Nc1ccc(Cl)cc1 | 100* | / | / | / | 100*

High-throughput results (PubChem)
